# Measured values from PubChem BioAssay.
# Calls of active or inactive are those of the source. No rule for the calls is given here.
# Experiment: inhibition of 3D7 malaria parasite growth – strain 3D7 (AID 2306);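 also: 0% = DMSO wells and 100% = chloroquine plus artemisinin control wells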
# Conditions: P. falciparum 3D7 erythrocytic growth, LDH absorbance, 72 h; at 2 µM; active compounds read high
row,SMILES,growth inhibition
1,O=C(/C=C/c1ccc(Cl)c(Cl)c1)NCCCCCN1CCC(NC(=O)Nc2ccc(Cl)c(C(F)(F)F)c2)CC1,99% (active)
2,Cc1cc(CNCCCCCNCc2ccc(Cl)cc2)ccc1O,98% (active)
3,O=C(Nc1ccc(F)cc1)NC1CCN(c2ccnc3cc(Cl)ccc23)CC1,97% (active)
4,COc1cc(OC)c(NC(=O)C2c3ccccc3C(=O)N(C)C2c2cccs2)cc1Cl (stereo not given),99% (active)
5,Cc1[nH]cc(Br)c(=O)c1-c1ccc(Oc2ccccc2)cc1,97% (active)
6,COc1ccc2nccc([C@@H](O)CN3CCC(NCc4ccc5c(c4)NC(=O)C(C)(C)O5)CC3)c2c1,100% (active)
7,CCCN1CCN(c2cc(S(=O)(=O)Nc3ccc(C(=O)NCc4cccc(C(F)(F)F)c4)cc3)ccc2OC)CC1,92% (active)
8,CC(C)CNCc1cccc(-c2cccc(CN(CCCN3CCN(C)CC3)C(=O)Nc3ccccc3)c2)c1,95% (active)
9,C=CCOC(=O)N1CCC(CNCc2cccc(-c3ccc(-c4nc5c(C)cccc5[nH]4)s3)c2)C1 (stereo not given),101% (active)
10,Cc1nc2ccc3ccc(CNc4ccc5c(c4)CN([C@H](CCC(=O)O)C(=O)O)C5=O)cc3c2c(=O)[nH]1,87% (active)
11,O=C(CN(c1cccc(C(F)(F)F)c1)S(=O)(=O)c1ccc(Cl)cc1)NCCC(c1ccccc1)c1ccccc1,94% (active)
12,CCOc1ccc(-c2nc(NC(=O)COc3ccc(OC)cc3)sc2C)cc1,99% (active)
13,CC(=O)Nc1csc(-c2cnc(/C=C(\C)C[C@@H]3OC[C@H](C[C@@H]4O[C@H]4[C@@H](C)[C@H](C)O)[C@@H](O)[C@H]3O)o2)c1,94% (active)
14,NC(N)=NN=Cc1ccc2ccc3ccccc3c2c1,101% (active)
15,COc1cccc(C(=O)Nc2ccc(S(=O)(=O)c3cc4c(cc3OC)CCN(C)CC4)cc2)c1,86% (active)
16,CCOc1ccc(-c2nonc2NC(=O)c2ccc(F)cc2)cc1OCC,102% (active)
17,CC(C)CCNC(=O)C1Cc2c([nH]c3cc(Br)ccc23)C2(CCN(Cc3ccccc3)CC2)N1 (stereo not given),96% (active)
18,c1ccc2ncc(CNCCCCCCCCNCc3cnc4ccccc4c3)cc2c1,88% (active)
19,Cc1cc(N(C)C)nc(Nc2ccc(NC(=O)c3c(F)cccc3F)cc2)n1,94% (active)
20,O=C(c1ccccc1F)N(Cc1ccc(Cl)cc1)c1ccccn1,84% (active)

row,SMILES,growth inhibition
1,N#Cc1ccc(C=Cc2nccc3c2[nH]c2ccccc23)cc1,97% (active)
2,N#Cc1ccc(CN2CCCN(c3ccc(NC(=O)c4ccc(F)cc4)cc3)CC2)cc1,90% (active)
3,N#Cc1cccc(C(=O)Nc2cccc(-c3ccc(CN4CCCC4)cc3)c2)c1,98% (active)
4,CN(C(=O)NCCc1ccccc1)C1CCN(CCCCCNC(=O)/C=C/c2ccc(Cl)c(Cl)c2)CC1,93% (active)
5,COc1ccccc1-n1ccnc1SCC(=O)Nc1cc(C(F)(F)F)ccc1Cl,97% (active)
6,O=C(O)/C=C/c1cccc(F)c1F,96% (active)
7,Cc1cc(N[C@@H](Cc2ccccc2)C(=O)NCc2cccc(F)c2)nc(NCCc2cccs2)n1,99% (active)
8,CCc1ccc(CN2CCC(CNC(=O)c3cc(-c4ccccc4Cl)cs3)C2)cc1 (stereo not given),98% (active)
9,COc1cccc(-c2ccc3c(-c4cccc(S(C)(=O)=O)c4)cnc(N)c3c2)c1,96% (active)
10,COc1ccc2c(NN=Cc3ccc(N(C)C)cc3)ccnc2c1,102% (active)
11,CCCc1cn2c3c(cc(C(=O)N[C@@H](Cc4ccccc4)[C@H](O)CNC4CCCCC4)cc13)N(C)S(=O)(=O)CC2,99% (active)
12,Cc1cccc2[nH]c(-c3cccc(-c4cccc(NC(=O)CNC(=O)c5ccc(O)cc5)c4)c3)nc12,94% (active)
13,NC1CCN(CCNCc2cccc(-c3ccc(-c4nc5ccc(F)cc5[nH]4)cc3)c2)C1 (stereo not given),99% (active)
14,OC1CCCN(Cc2cccc(-c3ccc(-c4nc5ccc(C(F)(F)F)cc5[nH]4)cc3)c2)C1 (stereo not given),100% (active)
15,COc1ccc(CNC2Cc3ccccc3C2)cc1-c1ccc(S(=O)(=O)NCCN2CCCC2)cc1,101% (active)
16,OC(CNCc1ccccc1Oc1ccccc1)c1cc(Br)cs1 (stereo not given),94% (active)
17,CNc1nc(NN=Cc2cc3c(cc2[N+](=O)[O-])OCO3)nc(Nc2cccc(C(F)(F)F)c2)n1,101% (active)
18,Cc1cc(CNCC(CCNc2cc(=O)c3ccccc3[nH]2)NCc2cc(Br)cc(Br)c2)oc1C (stereo not given),98% (active)
19,CCc1cn2c3c(cc(C(=O)N[C@@H](Cc4ccccc4)[C@H](O)CNC4CCC4)cc13)N(C)S(=O)(=O)CC2,98% (active)
20,O=C(Nc1ccc(C(F)(F)F)cc1)c1ccc(S(=O)(=O)NC2CCN(Cc3ccccc3)C2)cc1 (stereo not given),101% (active)
